Molecules are shown by their SMILES. Activity calls are given as the source filed them. Rule for the calls: active = hit-call score of the fitted dose curve at least 0.9, where 1 is the maximum; inactive = score below 0.9.

The results in this text go back to PubChem BioAssay (EPA / NIEHS).

Sequence of Caspase-3 (Homo sapiens) (P42574 whole entry, looked up): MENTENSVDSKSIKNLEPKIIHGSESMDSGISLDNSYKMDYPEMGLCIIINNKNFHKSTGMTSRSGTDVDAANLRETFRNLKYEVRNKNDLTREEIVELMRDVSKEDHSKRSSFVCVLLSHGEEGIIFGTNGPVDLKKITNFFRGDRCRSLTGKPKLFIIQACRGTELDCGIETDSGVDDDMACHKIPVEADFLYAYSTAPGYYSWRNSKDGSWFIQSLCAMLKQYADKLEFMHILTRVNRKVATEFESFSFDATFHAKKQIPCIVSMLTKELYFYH

Read-out in this assay: Caspase-3 (Homo sapiens) (UniProt P42574)
The assay is described as follows: LTEA_HepaRG_CASP3: Life Technologies and Expression Analysis (LTEA) Assay for cysteine-aspartic acid protease (CASP3) using HepaRG (AID 2283477). To be noted: mRNA level, 48 h; actives raise or lower the signal. As to the method:
LTEA_HepaRG is a cell based, multiplexed-readout assay that uses HepaRG, a human liver cell line, with measurements taken at 48 hours after chemical dosing on a 96-well plate.LTEA_HepaRG_CASP3 is one of 102 assay component(s) measured in the LTEA HepaRG cell culture assay. It is a marker of Cell proliferation, survival, death.Data from the assay component LTEA_HepaRG_CASP3 was analyzed into 1 endpoint. This assay endpoint, LTEA_HepaRG_CASP3, was analyzed with bidirectional fitting relative to DMSO as the negative control and baseline of activity. Using a type of inducible reporter, measures of mRNA induction for gain or loss-of-signal activity can be used to understand regulation of transcription factor activity. To generalize the intended target to other relatable targets, this assay endpoint is annotated to the protease intended target family, where the subfamily is cysteine protease.
A total of 1060 chemcials from the ToxCast library were tested in eight-point concentration-response experiments. Cell culture and cytotoxicity assays were conducted at Thermo Fisher Scientific's Custom Services facility (Madison, WI). A single lot of human HepaRG cells (Thermo Fisher Scientific, Frederick, MD) was used for the cell culture experiments. 96-well format collagen type I coated plates of human HepaRG cells were prepared using established methods. Briefly, cryopreserved HepaRG cells were thawed, plated at a density of approximately 100,000 cells/well in HepaRG Thaw, Plate, and General Purpose media (HPRG770, Thermo Fisher Scientific), and incubated for 48 hours. 0.5% DMSO was selected as vehicle control to balance the requisite need of DMSO in HepaRG cultures to maintain differentiation (for example, baseline metabolism, proportions of hepatocytes vs. cholangiocytes), while enabling further hepatic receptor pathway activation (for example, PXR and CAR) in response to chemical exposure. 48 hours after plating, the culture medium was replaced with HepaRG Serum-Free Incudtion Media. Cells were exposed to each test chemical in duplicate and maintained in CO2 incubators for another 48 hours. Chemical plates were thawed to room temperature and 200x concentrations of treatment groups were prepared. 8-point conentration-reponse curves were made with the highest exposure at 100 uM, followed by half-log dilutions, all in 0.5% DMSO. Each test plate contained variouse controls, induction positive controls (1mM phenobarbital), cytotoxicity positive controls ([…] aflatoxin B1), vehicle controls (0.5% DMSO), and total lysis controls (0.5% DMSO). Cell morphology images were taken using an Essen IncuCyte FLR automated microscope, with six 96-well plates imaged in about 24 minutes. Images were captured and exported and JPEG files. Spent culture media was transfered to black-well plates for the LDH assay, and remaining media was sorted at -80 C for later use. Cells were treated with RLT buffer and frozen until shipped for gene expression analysis. Total RNA was isolated from the cell suspension in 75 uL of Buffer RLT (Qiagen, Germantown, MD 20874) by Quintiles/Expression Analysis (Durham, NC) using a custom isolation procedure. Total RNA from each plate well was transferred to a preamplification plate. Fluidigm's 96.96 Dynamic ArrayTM (Fluidigm, Amsterdam, the Netherlands) technology was used for gene expression analyses by quantitative reverse transcription polymerase chain reaction (qRT-PCR, performed by Quintiles/Expression Analysis, Durham, NC)89. Standard TaqManTM Assays (Applied Biosystems/ThermoFisher Scientific, Foster City, CA) were used to assess the expression of 93 genes selected based on their selectivity and sensitivity to important hepatic receptors known to be modulated by environmental chemicals; importance in human hepatocyte functionality; and hepatotoxicity. […]
As to `COc1cc(C=O)ccc1O`, the outcome was inactive.
As for `Oc1ccc2ccccc2c1N=Nc1ccccc1`, the molecule was classed as inactive.
Then `Nc1ccc2c(c1)C(=O)c1ccccc1C2=O`, with “inactive”.
Then `CN1CCN(Cc2cc(-c3ccc4[nH]c(=O)oc4c3)co2)[C@@H](c2ccc(F)cc2)C1`, with “inactive”; and `Nc1nc(N)c2nc(CNc3ccc(C(=O)N[C@@H](CCC(=O)O)C(=O)O)cc3)cnc2n1`, with “inactive”.
Consider `O=[N+]([O-])C(CO)(CO)CO`, for which the outcome was inactive.
Then `COc1ccc(C)cc1N`, with “inactive”; and `O=C(N[C@@H](Cc1ccccc1)[C@@H](O)C(=O)N1C[C@@H](O)[C@@H](O)C1)c1cc2cc(Cl)ccc2[nH]1`, with “inactive”; and `COc1ccc2c(c1)c(CC(=O)O)c(C)n2C(=O)c1ccc(Cl)cc1`, with “inactive”.
Next, `C1CCC(SSC2CCCCC2)CC1`: “inactive”; `CC=Cc1ccc(O)c(OC)c1`: “inactive”; `O=c1[nH]cc(F)c(=O)[nH]1`: “inactive”.
Consider `Cc1ccc(C)c(O)c1C`, for which the result was inactive.
`CC(CO)OC(C)CO` (stereo not given) (tested in a mixture with another compound): the call was inactive.
Next, `COc1cc(S(=O)(=O)O)c(C)cc1N=Nc1c(O)ccc2cc(S(=O)(=O)O)ccc12`: “inactive”; `Cc1ccccc1Cl`: “inactive”.
Next, `Cc1cccc(C)c1O`: “inactive”; `NS(=O)(=O)c1cc2c(cc1Cl)NCNS2(=O)=O`: “inactive”.
As to `Cc1ccc(C)c(C)c1`, the result was inactive.
Take `CCCCc1ccc2c(n1)[C@@H](c1ccc(OC)cc1C[C@H](C)C(=O)O)[C@H](C(=O)O)[C@H]2c1ccc2c(c1)OCO2`: the call was inactive.
Then `O=C(O)CCCCC(=O)O`, with “inactive”.
For the molecule `c1cc(-c2ccncc2)ccn1`, the result was inactive.
Next, `Cc1c(C(=O)O)c(O)cc2c1C(=O)c1c(O)c([C@@H]3O[C@H](CO)[C@@H](O)[C@H](O)[C@H]3O)c(O)c(O)c1C2=O`: “inactive”.
On to `O=C(O)Cc1ccccc1Nc1c(Cl)cccc1Cl`, for which the call was inactive.
With `CCOC(=O)C(C)(C)Oc1ccc(Cl)cc1`, the outcome was inactive.
Then `CCCCCCCCCCCCCO`, with “inactive”.
In the case of `CCCCCCOCCO`, the call was inactive.
Regarding `CCCc1cc(=O)[nH]c(=S)[nH]1`, the result was inactive.
Then `Cc1oc(-c2ccccc2)nc1CCOc1cccc2c1ccn2CCC(=O)O`, with “inactive”.
Take `Clc1cc(Cl)c(Cl)cc1Cl`: the molecule was called inactive.
Next, `CC(=O)OCCOCCOCCOC(C)=O`: “inactive”; `COCCOC[C@H](CC1(C(=O)NC2CCC(C(=O)O)CC2)CCCC1)C(=O)Oc1ccc2c(c1)CCC2` (stereo not given in full): “inactive”.
Next, `CNC(=O)[C@H]1O[C@@H](n2cnc3c(NCc4cc(Cl)ccc4OCc4cc(C)no4)ncnc32)[C@H](O)[C@@H]1N`: “inactive”; `CCCCCCCCCCCCCCCC`: “inactive”.
Then `CC1=C(/C=C/C(C)=C/C=C/C(C)=C/CO)C(C)(C)CCC1`, with “inactive”.
Consider `CCCCCCCCCCCCCCCCCC(=O)O`, for which the molecule was classed as inactive.
Then `NC(=O)Cn1c(=O)cc(CCN2CCN(c3nccc4sccc34)CC2)c2ccc(F)cc21`, with “inactive”; and `Cc1ccc(C(C)C)c(O)c1`, with “inactive”; and `Cc1cccc([N+](=O)[O-])c1C`, with “inactive”.
Then `C[C@]12C=CC(=O)C=C1CC[C@@H]1[C@@H]2C(=O)C[C@@]2(C)[C@H]1CC[C@]2(O)C(=O)CO`, with “inactive”.
